# Screening results (PubChem BioAssay)
# Mac1 fbg enh: increases human CD11b/CD18 adhesion to fibrinogen | P05107+P11215 | K562 CD11b/CD18 adhesion to fibrinogen, ATPlite luminescence | activation, % at 10 µM | 93,000 tested, 0.07% active | AID 1499;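 active = 10 µM primary screen giving 50% or more activity, confirmed by 40% or more on retest at that dose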
# CYP2C19 inhib: inhibitors of human CYP2C19. P33261. CYP2C19 Supersomes, luciferin-H EGE luminescence, 30 min. inhibition, % at 5 µM. 96,000 tested, 21% active;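 active = CYP2C19 inhibition above a set limit at 5 µM in the primary screen, cut at about 50% in these data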;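 note: plate controls were negative control wells for no effect and 2.5 mM tranylcypromine positive control for full effect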
# CYP2C19 activ: activators of human cytochrome P450 2C19; AID 1025; 96,000 tested, under 10 active; activation factor at 5 µM; recombinant CYP2C19, luciferin-H EGE luminescence; active compounds read high; 0 = fully inhibited enzyme, 1 = untreated enzyme;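 active = activation factor of at least 2 at 5 µM in the primary screen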;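 note: 0 = wells with 2.5 mM tranylcypromine and 1 = vehicle-only wells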
# CYP2C9 act: CYP2C9 (human) activation. P11712. activation factor at 5 µM. recombinant CYP2C9, luciferin-H conversion, luminescence; active compounds read high; factor 1 = untreated enzyme, 0 = blocked. 96,000 tested, 1.4% active. AID 1024;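 active = activation factor of 2 or more for CYP2C9 at a 5 µM dose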;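 note: 0 = sulfaphenazole-blocked wells and 1 = vehicle-only wells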
# Target sequence (P11712 whole entry, looked up): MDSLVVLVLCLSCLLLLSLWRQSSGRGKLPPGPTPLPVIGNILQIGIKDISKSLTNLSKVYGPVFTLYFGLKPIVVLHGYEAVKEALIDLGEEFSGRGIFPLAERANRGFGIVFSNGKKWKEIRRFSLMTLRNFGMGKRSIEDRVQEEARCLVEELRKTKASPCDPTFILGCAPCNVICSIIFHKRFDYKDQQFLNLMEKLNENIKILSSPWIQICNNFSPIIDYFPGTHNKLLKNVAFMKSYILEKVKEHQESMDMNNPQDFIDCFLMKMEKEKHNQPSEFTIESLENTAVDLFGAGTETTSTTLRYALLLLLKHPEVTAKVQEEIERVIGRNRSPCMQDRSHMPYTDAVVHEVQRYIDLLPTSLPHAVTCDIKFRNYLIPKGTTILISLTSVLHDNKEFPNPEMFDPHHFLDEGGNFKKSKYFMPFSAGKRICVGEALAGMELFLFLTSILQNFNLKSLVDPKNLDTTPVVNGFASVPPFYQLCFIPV
# CD11b adhes inh: blocks human CD11b/CD18 adhesion to fibrinogen | K562 CD11b/CD18 adhesion to fibrinogen, ATPlite luminescence; Mn2+ added to activate the integrin | inhibition, % at 10 µM | 93,000 tested, 0.54% active | AID 1497;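 active = primary inhibition of 50% or more at 10 µM, then 40% or more on retest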
# CYP2C9 inh: blocks human cytochrome P450 2C9 | P11712 | CYP2C9 Supersomes, luciferin-H conversion, luminescence | inhibition, % at 5 µM | 96,000 tested, 20% active;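 active = blocking of liver enzyme CYP2C9 beyond about 50% at 5 µM, limit read from the data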
# * hit, by the source's call; / = no result shown. The list is not random: actives were taken first. Their share in the collection is about 28%.
SMILES,Mac1 fbg enh,CYP2C19 inhib,CYP2C19 activ,CYP2C9 act,CD11b adhes inh,CYP2C9 inh
N#CCCCSc1nnnn1-c1cccc(Cl)c1,2.8,80.3*,0.2,1.1,-5.7,-12.8
Cc1cc([N+](=O)[O-])nn1CC(=O)NNC(=S)Nc1ccc(F)cc1,/,0.5,1,1.1,/,-8.5
CCOC(=O)C1=C(CSCC(=O)OC)NC(=O)NC1c1cc(C)ccc1C (centres undefined),-2.0,47.7,0.5,0.7,-4.1,35.0
O=C(Nc1ccc(S(=O)(=O)NCc2cccnc2)cc1)c1ccco1,-4.3,-9.5,1.1,1,6.2,0.3
C[N+](C)(C)CCCC(=O)c1ccc2c(c1)OCO2,-6.0,8.8,0.9,0.9,2.7,6.6
c1ccc(OCCOc2ncnc3ccccc23)cc1,0.3,60.3*,0.4,0.7,8.7,25.4
CCOC(=O)Nc1oc2ccccc2c(=O)c1CN1CCOCC1,-2.5,0.8,1,0.9,-2.7,12.1
Cc1nc(N2CCN(Cc3ccccc3)CC2)nc2c1C(=O)CC(C)C2 (centres undefined),-0.4,60.6*,0.4,0.2,15.1,76.8*
Cc1nn(-c2ccccc2)c2c1C(c1c(C)[nH]c(C#N)c1C)C(C#N)=C(N)O2 (centres undefined),2.5,74.0*,0.3,0.1,-22.1,87.0*
COc1cccc(N2CCN(C(=O)CN(c3ccc(C)cc3)S(=O)(=O)c3c(C)n[nH]c3C)CC2)c1,-0.1,58.2*,0.4,0.2,-3.7,81.4*
O=C(/C(=C/c1ccccc1)c1ccccc1)N1CCCCC1,/,32.0,0.7,0.3,/,74.5*
COc1ccc(N2CCN(C(=O)Cc3cccs3)CC2)cc1,-0.6,53.7*,0.5,0.7,1.6,34.3
CC(C)COC(=O)N1CC(O)CC1C(=O)O (centres undefined),-1.8,5.0,0.9,1,-3.6,1.5
Cc1ccc(-c2n[nH]c3c2CCC3)cc1,1.3,66.1*,0.3,0.6,-6.9,43.0
Cc1ccc(S(=O)(=O)CCC(=O)NCc2ccco2)cc1,-2.8,4.7,1,1.2,-3.1,-24.4
COc1ccccc1N1CCN(CC(=O)c2c(C)n(C)c3ccccc23)CC1,-2.6,54.5*,0.5,1.6,4.9,-63.8
CCCS(=O)(=O)N1CCCC(C(=O)NCCCN(C)c2ccccc2)C1 (centres undefined),-1.5,14.7,0.9,0.8,-3.2,21.1
CCOc1ccc(NS(=O)(=O)c2ccc(NS(C)(=O)=O)cc2)cc1,1.7,23.8,0.8,0.4,2.7,64.5*
CCCCN1CC(O)=C(c2nc3ccccc3[nH]2)C1=N,-6.6,70.7*,0.3,0.5,7.6,52.0*
CCN(CC)S(=O)(=O)c1cccc(C(=O)OCC(=O)C23CC4CC(CC(C4)C2)C3)c1,-2.9,-1.6,1,0.3,42.7,74.2*
C=CCN1C(=O)CN=C1Nc1cc(C)ccc1C,-2.2,14.8,0.9,0.9,-3.5,8.7
COc1cccc(OC)c1C(=O)Nc1ccccc1C(=O)N1CCOCC1,2.6,-2.8,1,1.1,-2.5,-7.5
CCOC(=O)c1sc(=NC(=O)c2ccc(S(=O)(=O)N3CC(C)OC(C)C3)cc2)n(C)c1C (centres undefined),-0.5,6.9,0.9,1,-8.9,2.4
CCOc1ccc(NS(=O)(=O)c2cc(OC)ccc2OC)cc1,-4.3,49.2,0.5,0.2,-1.8,79.1*
O=S(=O)(NCc1cccs1)c1cccc(S(=O)(=O)N2CCCCC2)c1,-1.2,52.3*,0.5,0.8,6.5,21.1
SMILES,Mac1 fbg enh,CYP2C19 inhib,CYP2C19 activ,CYP2C9 act,CD11b adhes inh,CYP2C9 inh
CCN1CCN(c2ncc(C(=O)Nc3ccccc3C(=O)OC)c3ccccc23)CC1,1.6,9.9,0.9,0.4,13.8,55.7*
O=c1c(=O)n(O)c2ccccc2n1O,-5.7,-13.7,1.1,1.1,-2.4,-14.1
Cc1cccc(C)c1OCC(=O)Nn1c(C)nc2ccccc2c1=O,-1.3,5.7,0.9,0.4,-19.4,63.9*
COC(=O)c1cc2ccsc2n1Cc1cc(=O)n2ccccc2n1,4.8,52.6*,0.5,0.1,10.9,92.3*
O=C(CCN1CCC(c2ccccc2)C1)c1ccccc1 (centres undefined),/,88.5*,0.1,0.4,/,57.9*
Cc1ccc(-c2noc(CN(C(=O)c3cccs3)C(C)C)n2)cc1,-1.9,44.8,0.6,0.3,5.5,74.5*
CCOC(=O)c1ccc(NS(=O)(=O)c2cc(C)ccc2OC)cc1,2.1,-5.4,1.1,0.4,16.0,57.9*
COC(=O)c1cccc(Nc2nc3ccccc3nc2C)c1,-5.3,13.5,0.9,0.6,24.3,44.4
CCCCNC(=O)Cn1c2c(c(-c3ccccc3Cl)cc1=O)CCC2,1.6,61.0*,0.4,0.2,-3.9,78.5*
CCOC(=O)CCc1c(C)c2ccc(O)cc2oc1=O,2.0,25.9,0.7,1,-8.7,-4.0
COc1ccc(C2C(C#N)=C(N)Oc3cc(O)ccc32)cc1OC (centres undefined),-0.5,38.1,0.6,0.6,10.4,36.2
Cc1ccc(S(=O)(=O)Nc2ccc3c(c2)CCC3)cc1,-3.7,/,/,/,34.8,/
Cc1ccc(CSc2nc3c(c(=O)[nH]c(=O)n3C)n2CCC(C)C)cc1,2.5,61.1*,0.4,0.3,2.4,74.7*
O=C(c1ccc(S(=O)(=O)N2CCCCC2)cc1)c1nnc(-c2ccc(Cl)cc2)o1,6.0,1.8,1,0.9,9.0,6.1
COc1ccc(-c2nc(N)n[nH]2)cc1OC,5.3,5.8,0.9,1,-9.0,-3.1
Cc1ccc(Oc2nn[nH]n2)cc1,/,-5.0,1.1,0.3,/,70.5*
CC(OC(=O)CCCN1C(=O)c2ccccc2C1=O)C(=O)Nc1ncc(Cl)cc1Cl (centres undefined),-0.3,19.5,0.8,0.7,-0.9,25.7
O=C(CN(Cc1ccccc1)C(=O)c1cc2c(s1)CCC2)NCc1cccs1,/,18.3,0.8,0.2,/,75.3*
CCn1c(C(C)NC(C)=O)nc2ccccc21 (centres undefined),-1.9,-6.8,1.1,1,-23.0,-2.2
CC(C)CC(=O)Nc1nnn(C)n1,-5.2,15.0,0.8,1.1,-1.9,-5.7
CCOc1ccc(Cl)cc1S(=O)(=O)n1cnc2ccccc21,1.6,95.2*,0,0.8,-6.9,19.2
CCOCCCNS(=O)(=O)c1ccc(NC(=O)c2ccccc2)cc1,-6.5,-6.9,1.1,1,11.1,2.2
O=C(NC1CCCCC1)c1cccnc1C(=O)O,/,5.5,0.9,1,/,-1.7
Cc1ccc(C)n1NC(=O)c1cccc(Cl)c1,-1.8,11.9,0.9,1,5.5,-3.4
Cc1ccc(CCNC(=O)c2nnn(-c3cccc(C)c3)c2N)cc1,-3.0,5.5,0.9,0.9,-4.1,8.0
